Drawing on PubChem BioAssay (Tox21), this text covers Potency and outcome for 6 molecules.

A short description of experiment [1]: qHTS assay for small molecules that induce genotoxicity in human embryonic kidney cells expressing luciferase-tagged ATAD5 (AID 651632). Note: nearly all actives have a fitted effect of over 15% in size. In short, it runs like this:
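Increased luciferase signal from ATAD5-tagged reporter cells indicates DNA-damage-driven ATAD5 induction. HEK293T cells are treated for 16 hr at 37C before detection with Amplite.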
Background: qHTS replaces the single test concentration by a dilution series.

The nature of experiment [2]: qHTS assay for small molecules that induce genotoxicity in human embryonic kidney cells expressing luciferase-tagged ATAD5 - cell viability (AID 651634; calls by dose curve; note: nearly all actives have a fitted effect of over 25% in size; note: potency is the fitted concentration of half-maximal effect). In short, it runs like this: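 Cytotoxicity counterscreen in HEK293T cells bearing an ATAD5-luciferase reporter: live-cell protease activity measured by CellTiter-Fluor fluorescence after 15.5 hr compound exposure.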

Experiment [3] is described as follows: qHTS assay for small molecule disruptors of the mitochondrial membrane potential - cell viability (AID 720634; calls by dose curve; note: nearly all actives have a fitted effect of over 20% in size; note: potency is the fitted concentration of half-maximal effect). The method, boiled down:
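After overnight attachment at 37 C, HepG2 cells received compound or DMSO vehicle for 1 hr. Viability is then taken from ATP-driven luminescence following a 30 min room-temperature CellTiter-Glo step.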

A short description of experiment [4]: qHTS assay to test for compound auto fluorescence at 590 nm (red) in HepG2 cells (AID 720674). In short, it runs like this: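 Intrinsic compound fluorescence in the red window (Ex/Em 540/590 nm) is measured in attached HepG2 cells exposed for 1 hr, DMSO vehicle as baseline, benchmarked to Rose Bengal sodium.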
The nature of experiment [5]: qHTS assay to test for compound auto fluorescence at 535 nm (green) in HepG2 cells (AID 720675).
A short description of experiment [6]: qHTS assay to test for compound auto fluorescence at 460 nm (blue) in HEK293 cells (AID 720678). The method, boiled down:
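HEK293 cells (2,000/well, medium with 10% dialyzed FBS) attached 4-5 hr, then exposed to compound overnight at 37C, 5% CO2. Blue fluorescence read at 405/460 nm, with triamterene as reference fluorophore.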

Experiment [7] is described as follows: qHTS assay to test for compound auto fluorescence at 590 nm (red) in HEK293 cells (AID 720679). In short, it runs like this:
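HEK293 cells (2,000/well, 10% dialyzed FBS) attached 4-5 hr, then dosed with compound or DMSO and incubated overnight at 37C, 5% CO2. Red fluorescence read at 540/590 nm, Rose Bengal sodium as reference fluorophore.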

A short description of experiment [8]: qHTS assay to test for compound auto fluorescence at 535 nm (green) in HEK293 cells (AID 720680).
Experiment [9] can be described thus: qHTS assay to test for compound auto fluorescence at 460 nm (blue) in HEK293 cell free culture (AID 720681). In short, it runs like this:
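Test compounds were pinned into cell-free culture medium (DMEM with 10% FBS) and fluorescence was read directly at Ex/Em 405/460 nm. Signals were expressed as fluorescence equivalents of triamterene, with DMSO vehicle as control.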

The nature of experiment [10]: qHTS assay to test for compound auto fluorescence at 535 nm (green) in HEK293 cell free culture (AID 720682). The method, boiled down: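 Fluorescein serves as the green reference fluorophore; each compound's intrinsic emission at 535 nm (excitation 485 nm) is reported as an equivalent amount of that dye, measured in serum-containing DMEM without cells.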
The nature of experiment [11]: qHTS assay to test for compound auto fluorescence at 590 nm (red) in HEK293 cell free culture (AID 720683). The method, boiled down:
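Tox21 10K library compounds were pinned into cell-free DMEM with 10% FBS and fluorescence was read at excitation 540 nm. Activity is expressed as Rose Bengal sodium equivalency.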

Experiment [12] in a line: qHTS assay to test for compound auto fluorescence at 590 nm (red) in HepG2 cell free culture (AID 720684). In short, it runs like this: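 Measured in medium alone (MEM containing 10% FBS) following pintool addition of compound; emission at 590 nm with 540 nm excitation, referenced to Rose Bengal sodium.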
A short description of experiment [13]: qHTS assay to test for compound auto fluorescence at 460 nm (blue) in HepG2 cell free culture (AID 720685). The method, boiled down:
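Compound (23 nL) or DMSO pinned into cell-free MEM with 10% FBS; blue fluorescence read at 405/460 nm excitation/emission, expressed as auto-fluorescence equivalency to triamterene.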

Experiment [14] in a line: qHTS assay to test for compound auto fluorescence at 535 nm (green) in HepG2 cell free culture (AID 720686).
Experiment [15] is described as follows: qHTS assay to test for compound auto fluorescence at 460 nm (blue) in HepG2 cells (AID 720687). In short, it runs like this: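 Cells (2,000/well in MEM with 10% FBS) attached overnight at 37 C, then were exposed to compound or DMSO for 1 hr at 37 C, 5% CO2. Fluorescence read at Ex/Em 405/460 nm, expressed as triamterene-equivalent signal.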
Experiment [16] can be described thus: qHTS assay for small molecule agonists of the p53 signaling pathway - cell viability (AID 651633; calls by dose curve;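 note: p53RE-bla HCT reporter cells with a stable beta-lactamase p53 reporter; series mostly up to about 83 µM; nearly all actives have a fitted effect of over 30% in size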). The method, boiled down:
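p53RE-bla cells, seeded at 4,000 per well and rested 5 h at 37 C/5% CO2, received compounds in DMSO for 16 h at 37 C. CellTiter-Glo was then added, and luminescence was read after 30 min at room temperature to gauge cytotoxicity.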

The nature of experiment [17]: qHTS assay for small molecule disruptors of the mitochondrial membrane potential (AID 720635). Note: potency is the fitted concentration of half-maximal effect. The method, boiled down: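 HepG2 cells (2,000/well) attached overnight at 37C, then took compound for 1 hr at 37C, 5% CO2. Mito-MPS dye was added for 30 min; fluorescence was read at 490/535 nm (monomers) and 540/590 nm (aggregates).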
The target in experiment [18] is Glucocorticoid receptor (Homo sapiens) (UniProt P04150). In words: qHTS assay to identify small molecule agonists of the glucocorticoid receptor (GR) signaling pathway (AID 720691; active = well fitted activation curve with a large enough effect in the signal ratio in the repeat runs, not every such curve was filed as active; the % refers to the signal ratio). In short, it runs like this: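 Agonist mode in a HeLa line carrying a GRE-controlled beta-lactamase reporter. Compounds act for 18 h at 37 C before a 2 h room-temperature FRET substrate step and fluorescence reading.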
Chain of Glucocorticoid receptor (Homo sapiens) (P04150 whole entry, looked up): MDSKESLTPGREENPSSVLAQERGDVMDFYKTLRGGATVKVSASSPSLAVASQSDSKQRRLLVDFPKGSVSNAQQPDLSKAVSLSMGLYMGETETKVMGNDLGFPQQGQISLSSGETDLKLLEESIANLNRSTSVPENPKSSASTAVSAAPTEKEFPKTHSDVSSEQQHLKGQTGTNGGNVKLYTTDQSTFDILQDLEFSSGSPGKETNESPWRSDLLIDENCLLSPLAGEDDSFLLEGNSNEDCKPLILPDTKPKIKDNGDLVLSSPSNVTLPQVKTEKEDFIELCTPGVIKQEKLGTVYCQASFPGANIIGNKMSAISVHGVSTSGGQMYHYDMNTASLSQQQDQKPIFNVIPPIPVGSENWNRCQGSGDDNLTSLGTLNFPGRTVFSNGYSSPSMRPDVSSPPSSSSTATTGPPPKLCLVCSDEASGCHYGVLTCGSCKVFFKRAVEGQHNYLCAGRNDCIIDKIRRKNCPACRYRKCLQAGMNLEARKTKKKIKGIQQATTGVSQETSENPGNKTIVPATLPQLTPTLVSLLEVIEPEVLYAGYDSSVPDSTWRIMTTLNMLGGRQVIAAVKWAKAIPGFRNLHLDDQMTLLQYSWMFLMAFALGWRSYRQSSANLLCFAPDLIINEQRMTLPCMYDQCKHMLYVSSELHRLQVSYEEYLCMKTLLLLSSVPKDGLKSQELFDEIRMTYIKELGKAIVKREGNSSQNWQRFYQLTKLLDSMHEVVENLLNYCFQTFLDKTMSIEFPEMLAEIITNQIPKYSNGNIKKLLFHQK

For experiment [19] the target is unchanged. The experiment is described as follows: qHTS assay to identify small molecule antagonists of the glucocorticoid receptor (GR) signaling pathway (AID 720692; active = well fitted inhibition curve with a large enough effect in the signal ratio in the repeat runs, not every such curve was filed as active; the % refers to the signal ratio). The method, boiled down: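 Cells plated, rested 4 h at 37 C/5% CO2; compounds in DMSO pin-transferred; dexamethasone added to 5 nM final; 18 h at 37 C; B/G FRET substrate added, 2 h room temperature; fluorescence measured.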

“And” between values parts separate entries of the source, which are not always exact repeats. Equal values may be shown once. Inconclusive results are not listed. Some compounds were tested as several samples or in several runs, with calls that do not always agree. The source made the active and inactive calls. Unless noted, calls come from the whole dose curve; as a rule, active = well fitted curve in the direction sought with a large enough effect in the repeat runs; inconclusive = weak or mixed curves; inactive = no such curve, though single readings can be large; an effect the other way counts as inactive or inconclusive.

On to `O=C(O)C(O)C(O)C(=O)O` (stereo not drawn), for which the Potency entry in experiment [1], in experiment [2] and in experiment [3] was “inactive” each time. Also, the result in [4], in [5], in [6], in experiment [7], in experiment [8] and in experiment [9] was inactive. In addition, the call in experiment [10], in [11], in experiment [12], in experiment [13], in [14] and in experiment [15] was inactive.

Take `O=C(O)CCCOc1ccc(Cl)cc1Cl`: the Potency entry in [16] and in [3] was “inactive” in each case. Moreover, the molecule was classed as inactive in experiment [4], in experiment [5], in experiment [6], in [7], in [8] and in experiment [9]. Also, the molecule was called inactive in experiment [10], in experiment [11], in [12], in experiment [13], in [14] and in experiment [15].

Regarding `Cc1ncc(C[n+]2csc(CCO)c2C)c(N)n1`, the Potency entry in experiment [3] is “inactive”. In addition, the call in experiment [4], in experiment [5], in experiment [6], in experiment [7], in experiment [8] and in experiment [9] was inactive. Also, the molecule was called inactive in experiment [10], in experiment [11], in experiment [12], in [13], in [14] and in experiment [15].

For `CCCCCCCCCCCC[N+](C)(C)CCOc1ccccc1`, the Potency entry in experiment [1] is “inactive”. Moreover, the Potency in [2] is 29.8 µM (active) and 61.1 µM (active); in experiment [3], “inactive and 68.6 µM (active)”; in experiment [17] it was 26.6 µM (active) and 30.6 µM (active). In addition, the molecule was called inactive in experiment [4], in experiment [5], in experiment [6], in [7], in [8] and in experiment [9]. The result in experiment [10], in experiment [12], in [13], in experiment [14] and in [15] was inactive.

In the case of `O=C(Cc1ccccc1)c1ccccc1`, the Potency result in [1], in experiment [3], in experiment [18] and in experiment [19] was “inactive” each time. Besides, the molecule was classed as inactive in experiment [4], in [5], in [6], in [7], in [8] and in experiment [9]. Also, the call in experiment [10], in [12], in [13], in [14] and in experiment [15] was inactive.

`CC(C)(C)N(NC(=O)c1ccc(Cl)cc1)C(=O)c1ccccc1`: the Potency entry in experiment [1], in [16], in experiment [18] and in experiment [19] was “inactive” throughout. In addition, in experiment [17], the Potency is 60.8 µM (active). Also, the result in experiment [4], in [6], in experiment [7], in experiment [8], in [9] and in experiment [10] was inactive. The molecule was classed as inactive in experiment [11], in experiment [12], in experiment [13], in experiment [14] and in experiment [15].
